Screens: PubChem, National Center for Advancing Translational Sciences (NCATS)
nsP2pro inh: blocks chikungunya virus nsP2 protease peptide cleavage; Q8JUX6; FRET peptide cleavage, nsP2pro, fluorescence 1 h; Potency, µM (highest dose often 24.9 µM), for the others: at the top dose activity change, negative = inhibition, hits mostly inhibitors; 31,000 compounds, 1.1% hits; AID 1964107; also: nearly all actives have a fitted effect of over 60% in size
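Purified recombinant nsP2pro (150 nM final) in 10 mM Tris-HCl pH 8.0 with 0.01% Tween 20 was preincubated 15 min at room temperature with compound (7 concentrations, up to 25 uM). FRET peptide 2 substrate (2.5 uM final) was then added; fluorescence was read after 1 h.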
CHIKV nsP2 cell: secondary cell-based test for CHIKV nsP2 protease inhibitors; shares compounds with nsP2pro inh; Potency, µM (titrated, usually from 51.1 µM), for inactives: at the highest dose activity change, negative = inhibition, usual class: inhibitors; cell-based CHIKV nsP2 protease reporter assay; 450 compounds, 10% hits; AID 1964100; also: nearly all actives have a fitted effect of over 70% in size
NSP2 full ctr: selectivity test for CHIKV nsP2 protease inhibitors: full-length NSP2; shares compounds with nsP2pro inh; Potency, µM (series often up to 50.7 µM), for the others: at the top dose activity change, negative = inhibition, hits mostly inhibitors; 410 compounds, 39% hits; Full-length CHIKV NSP2 protease enzymatic counterscreen; AID 1964101; also: nearly all actives have a fitted effect of over 65% in size
Furin counterscr: human furin inhibition, counterscreen for nsP2pro inhibitors; Potency, µM (highest dose often 50.6 µM), without a hit: at the highest dose activity change, negative = inhibition, most hits filed as inhibitors; Recombinant human furin enzymatic counterscreen, fluorogenic substrate; 410 compounds, 6% hits; AID 1964102; shares compounds with nsP2pro inh
NS23 peptide cs: blocks CHIKV nsP2 protease cleavage of endogenous NS2/3 peptide | 410 compounds, 34% hits | shares compounds with nsP2pro inh | Purified CHIKV nsP2 protease, endogenous NS2/3 peptide cleavage | Potency, µM (series often up to 51 µM), inactives show at the top dose activity change, negative = inhibition, hits mostly inhibitors; also: nearly all actives have a fitted effect of over 55% in size
Papain counter: selectivity counter-screen for CHIKV nsP2 protease inhibitors: papain. AID 1964104. shares compounds with nsP2pro inh. Potency, µM (titrated, usually from 51 µM), for inactives: top-dose activity change, negative = inhibition, hits mostly inhibitors. purified papain protease activity, enzymatic inhibition. 410 compounds, 5% hits
nsP2pro conf qHTS: confirmation of CHIKV nsP2 protease inhibitors. shares compounds with nsP2pro inh. CHIKV nsP2 protease enzymatic activity, qHTS. Potency, µM (doses to about 25.5 µM), for the others: at the highest dose activity change, negative = inhibition, usual class: inhibitors. 410 compounds, 43% hits. AID 1964105; also: nearly all actives have a fitted effect of over 75% in size
HCV NS3 4A cs: inhibits HCV NS3/4A protease in an nsP2pro selectivity counterscreen; shares compounds with nsP2pro inh; HCV NS3/4A protease biochemical counterscreen; Potency, µM (top dose mostly 50.9 µM), hits mostly inhibitors; 410 compounds, 20% hits; also: nearly all actives have a fitted effect of over 55% in size
An asterisk follows results filed as active; [ ] = another dose, or the depositor's remark. The full list was thinned out, with hits kept by preference. Calls follow the shape of the full dose curve. % is scaled to controls: 0 for no effect and ±100 for the full control effect; potency is read from the fitted curve at half-maximal effect.

What do the screens show for `COc1cccc(CNc2ccc(S(=O)(=O)Nc3ccccc3)cc2)c1O`?
nsP2pro inh: inactive

Results for O=C1Nc2ccccc2/C1=C/c1cccc(C(=O)O)c1 ?
nsP2pro inh: inactive

How did Cc1ccc(CSc2ncc(Cl)c(C(=O)NCc3ccccc3)n2)cc1 do in these assays?
nsP2pro inh: 24%

What do the screens show for `CCc1ccc(Nc2c(F)c(F)cc(F)c2F)c(CC(=O)O)c1`?
nsP2pro inh: -7%

How did CC1=CC2=C(C)C(=O)[C@](C)(O)[C@H](O)C2=CO1 do in these assays?
nsP2pro inh: inconclusive; CHIKV nsP2 cell: 8%; NSP2 full ctr: -12%; Furin counterscr: -8%; NS23 peptide cs: -11%; Papain counter: 2%; nsP2pro conf qHTS: -14%; HCV NS3 4A cs: inactive

Results for O=C(Nc1cnc(N2CCC(N3CCCCC3)CC2)c(C(=O)O)c1)c1ccc(Br)cc1 ?
nsP2pro inh: 4µM*; CHIKV nsP2 cell: -2%; NSP2 full ctr: 4.1µM*; Furin counterscr: inconclusive; NS23 peptide cs: 16µM*; Papain counter: -7%; nsP2pro conf qHTS: 8µM*; HCV NS3 4A cs: 4.1µM*

Results for CN(C)c1cccc(-c2nccc(N3CCC(C(N)=O)CC3)n2)c1 ?
nsP2pro inh: inactive

How did Cc1[nH]cnc1CN1CCc2nc(C(=O)NCCOc3ccccc3)oc2CC1 do in these assays?
nsP2pro inh: inactive

What do the screens show for `COC(=O)C1=CO[C@@H](O[C@@H]2O[C@H](CO)[C@@H](O)[C@H](O)[C@H]2O)[C@H]2[C@@H]1C=C[C@]21C=C([C@H](C)OC(=O)/C=C/c2ccc(O)cc2)C(=O)O1`?
nsP2pro inh: 1.6µM*; CHIKV nsP2 cell: -29%[17.6 µM]; NSP2 full ctr: 3.4µM*; Furin counterscr: -3%[17.3 µM]; NS23 peptide cs: inconclusive; Papain counter: -10%[17.2 µM]; nsP2pro conf qHTS: 1.3µM*; HCV NS3 4A cs: inconclusive

How did Cc1cnc(CCNC(=O)c2cccs2)n1C1CCC1 do in these assays?
nsP2pro inh: 1%

How did CC[C@@H](C)[C@H](N)C(=O)N1Cc2ccccc2C1 do in these assays?
nsP2pro inh: -28%

What do the screens show for `COC(=O)[C@]1(Cc2ccc(O)c(CC=C(C)C)c2)OC(=O)C(O)=C1c1ccc(O)cc1`?
nsP2pro inh: 6%[10 µM]

How did COc1ccc2c(c1)C(CN1CCN(c3ccc4oc(C(=O)O)cc4c3Cl)CC1)=CC(C)(C)CO2 do in these assays?
nsP2pro inh: inactive

Results for COc1ccc(-c2ccc3ncc(Nc4ccncc4)n3n2)cn1 ?
nsP2pro inh: inactive

Results for CC(=O)c1c(C)cccc1O[C@@H]1O[C@H](CO)[C@@H](O)[C@H](O)[C@H]1O ?
nsP2pro inh: 64%

How did COc1ccc(OC)c(C(O)C(C)N)c1 (centres undefined) do in these assays?
nsP2pro inh: 0%

How did COc1ccccc1CNc1nc(-c2ccco2)nn1S(=O)(=O)c1ccc(Cl)cc1 do in these assays?
nsP2pro inh: 8.9µM*; CHIKV nsP2 cell: 17%

What do the screens show for `Fc1ccc(-c2cccc(CN3CCOCC3)c2)c(Cl)c1`?
nsP2pro inh: 2%

What do the screens show for `CCOC(=O)c1[nH]c2c(c1C)CCC(c1ccco1)C2` (centres undefined)?
nsP2pro inh: -2%

How did COc1ccc(-c2nc3ccccc3s2)cc1 do in these assays?
nsP2pro inh: inactive

What do the screens show for `Cc1cnc(-c2ccccc2C(C)C)nc1NCc1ccc(-c2nn[nH]n2)cc1`?
nsP2pro inh: inactive

How did C=C1/C(=C\C=C2/CCC[C@@]3(C)C2CC[C@@H]3[C@H](C)/C=C\[C@@H](O)C2CC2)C[C@@H](O)C[C@@H]1O (some centres undefined) do in these assays?
nsP2pro inh: -24%

Results for CO/N=C(\C(=O)N[C@@H]1C(=O)N2C(C(=O)O)=C(CSc3cnns3)CS[C@H]12)c1csc(N)n1 ?
nsP2pro inh: -46%

Results for COc1ccc(CN(Cc2ccco2)C(=O)COc2ccccc2Cl)cc1 ?
nsP2pro inh: -16%

What do the screens show for `C=C(C(=O)OC)C1C(O)CC2(C)C(O)CCC(=O)C2C1O` (centres undefined)?
nsP2pro inh: -4%

What do the screens show for `CCCCc1ccc(C(=O)Nc2cc(-c3ccc(Cl)cc3)nn2-c2ccc(Cl)cc2)cc1`?
nsP2pro inh: -3%

Results for O=C1Nc2ccccc2CN(CC2CCCCC2)C12CCNC2 (centres undefined) ?
nsP2pro inh: 7%

Results for CC(C)Oc1ccc(CCNC(=O)c2cc3sccc3n2Cc2ccccc2)cc1OC(C)C ?
nsP2pro inh: -21%

Results for Cc1cnc(-c2ccccc2C(C)C)nc1NCc1ccc(-c2ccc(F)nc2)cc1 ?
nsP2pro inh: inactive

What do the screens show for `O=C(NCCCN1CCNCC1)c1cccc(-c2cc(O)c3ncccc3c2)c1`?
nsP2pro inh: inactive

How did O=C(C1CCN(c2nc3ccccc3[nH]2)CC1)N1CCN(c2cccc(Cl)c2)CC1 do in these assays?
nsP2pro inh: 4%

How did FC(F)(F)c1ccccc1-c1nc(NCc2ccc(-c3ccc(Cl)cc3)cc2)c2ccccc2n1 do in these assays?
nsP2pro inh: -18%
